Records with an inconclusive call do not appear. Activity calls are given as the source filed them. Unless noted, calls come from the whole dose curve; as a rule, active = well fitted curve in either direction with a large enough effect (not every such curve was filed as active); inconclusive = small, poorly fitted or top-dose-only effect, or another doubt; inactive = flat fitted curve, though single readings scatter.
Legend:
[1] = target: Lysosomal acid glucosylceramidase (Homo sapiens) (UniProt P04062); test: Glucocerebrosidase-p2 (AID 348; in the data active = potency below about 10 µM; note: potency is the fitted concentration of half-maximal effect); details: purified GBA, blue fluorogenic substrate, 40 min
In short: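 Compounds titrated from 0.6 nM upwards against 0.2 nM enzyme in pH 5.9 citric acid/KH2PO4, taurocholate, tween-20; blue fluorogenic substrate 80 uM, 40 min room temperature, stopped and read Ex 365/Em 440 for AC50.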

[2] = AP1 Signaling Pathway (AID 357); details: ME-180 AP-1-bla reporter, EGF-induced, beta-lactamase ratio, 5 h; at 7.69 µM (top of the series) unless noted;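 note: ME-180 reporter cells stimulated with EGF at its EC50 level; % is set by controls: 0 for no effect and ±100 for the full control effect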
In short: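 Read-out was the 460nm/530nm emission ratio (excitation 405nm) after CCF4 loading for 2.5 hours at room temperature. Cells carried an AP-1-driven beta-lactamase reporter, were stimulated with EC50 EGF plus compound for 5 hours, and AC50 values came from titrations.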

[3] = target: Cytochrome P450 1A2 (Homo sapiens) (UniProt P05177); test: p450-cyp1a2 (AID 410; calls by dose curve; note: potency is the fitted concentration of half-maximal effect;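 for activity change, negative = inhibition: -100% = full effect of reference inhibitor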); details: recombinant CYP1A2, luciferin-ME demethylation, luminescence; series mostly up to 11.4 µM
In short: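 Inhibition was calculated relative to 57 uM furafylline (full inhibition). The reaction used human CYP1A2 at 20nM with Luciferin-ME at its Km, 100uM, driven by an NADPH-regenerating system for 60 min at room temperature.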

[4] = NFAT Signaling Pathway (AID 444); details: Jurkat NFAT-bla M1, carbachol, beta-lactamase ratio, 5 h; at 7.69 µM (top of the series) unless noted;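 note: carbachol stimulus at about its EC50 of 1 µM final; % is set by controls: 0 for no effect and ±100 for the full control effect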
In short: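 Jurkat cells with NFAT-driven β-lactamase reporter and co-expressed M1 receptor, stimulated with carbachol (final 1 uM, ~EC50), compound titration, 5 h at 37 °C. CCF4 loaded 1 h at RT; 460/530 nm ratio gave %activity and AC50.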

[5] = Stat Signaling Pathway (AID 446); details: ME-180 SIE beta-lactamase reporter, IL-6 stimulated, 5 h; at 7.69 µM (top of the series) unless noted;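 note: ME-180 cervical cancer cells given 40 pM IL-6 alongside compound; SIE-controlled beta-lactamase reporter measured as 460/530 nm FRET emission ratio; % is set by controls: 0 for no effect and ±100 for the full control effect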
In short: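 Reporter line: ME-180 cervical carcinoma, SIE-beta-lactamase. Treatment: compound with 40 pM IL-6, 5 hrs, 37 C, in low-serum OPTI-MEM with 10 mM HEPES pH 7.3. Detection: 460/530 nm fluorescence.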

[6] = target: Glucocorticoid receptor (Homo sapiens) (UniProt P04150); test: GR-GFP Redistribution (AID 450;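 active = compounds whose dose series gives a full or clear partial fitted curve of increased nuclear translocation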; note: potency is the fitted concentration of half-maximal effect); details: U2OS GR-GFP nuclear translocation, laser cytometry, 2 h
[7] = target: Mitogen-activated protein kinase 10 (Mus musculus) (UniProt Q61831); test: JNK3 AlphaScreen Assay (AID 530); details: JNK3 lysate, c-Jun phosphorylation; series mostly up to 11.4 µM;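 note: kinase came from lysate of stimulated human HepG2 cells; signal reports phosphorylation of biotinylated GST-cJun 1-79 at Ser73 with 10 µM ATP; % is set by controls: 0 for no effect and ±100 for the full control effect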
In short: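 qHTS format: compounds tested as titrations against IL-1beta/TNF-alpha-activated HepG2 lysate JNK3 with biotin-GST-cJun substrate and 10 uM ATP at room temperature. Loss of anti-phospho-cJun AlphaScreen signal indicates inhibition.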

[8] = target: 3',5'-cyclic-AMP phosphodiesterase 4B (Homo sapiens) (UniProt Q07343); test: qHTS Assay for Inhibitors of PDE-IV (AID 607; active = well fitted activation curve with a large enough effect in the main read-out, with a control signal flat, not every such curve was filed as active; note: % of control where 0% means no effect); details: HEK293 ACTOne CNG channel cells, membrane potential fluorescence; series mostly up to 22.9 µM
In short: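 Cell-based read-out of cAMP via a modified cyclic nucleotide-gated channel and membrane potential dye (535/590 nm) in HEK293 cells expressing PDE4 endogenously. Compounds tested up to 22.9 uM final; 100 uM RO 20-1724 reference.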

[9] = target: Cytochrome P450 3A4 (Homo sapiens) (UniProt P08684); test: qHTS Assay for Inhibitors and Substrates of Cytochrome P450 3A4 (AID 884; active = well fitted curve in the direction sought with a large enough effect; an effect the other way counts as inactive or inconclusive; note: nearly all actives have a fitted effect of over 50% in size; note: potency is the fitted concentration of half-maximal effect); details: recombinant CYP3A4, Luciferin-PPXE luminescence; series mostly up to 57.1 µM
In short: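 20 nM human CYP3A4 with 25 uM Luciferin-PPXE (at KM) in 200 mM KPO4, preincubated 10 min with compound; NADPH regeneration started a 60 min RT reaction. Luciferin detected by luminescence, normalized to 57 uM ketoconazole as full inhibition.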

[10] = target: Cytochrome P450 3A4 (Homo sapiens) (UniProt P08684); test: qHTS Assay for Activators of Cytochrome P450 3A4 (AID 885; active = well fitted curve in the direction sought with a large enough effect; an effect the other way counts as inactive or inconclusive; note: nearly all actives have a fitted effect of over 65% in size); details: recombinant CYP3A4, Luciferin-PPXE luminescence, 60 min; series mostly up to 11.4 µM
In short: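 Signal was normalized against complete inhibition by 57 uM ketoconazole. The reaction used 20nM CYP3A4 with 25uM Luciferin-PPXE, 10-min compound preincubation and a 60-min NADPH-supported step at RT.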

[11] = target: Cytochrome P450 2C19 (Homo sapiens) (UniProt P33261); test: qHTS Assay for Inhibitors and Substrates of Cytochrome P450 2C19 (AID 899; active = well fitted curve in the direction sought with a large enough effect; an effect the other way counts as inactive or inconclusive; note: potency is the fitted concentration of half-maximal effect; nearly all actives have a fitted effect of over 60% in size); details: recombinant CYP2C19, luciferin-H EGE luminescence; series mostly up to 11.4 µM
In short: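 Signal comes from luciferase acting on luciferin released by CYP2C19-mediated hydroxylation of Luciferin-H EGE, 10uM (KM). Assay mix: 5nM enzyme, 50mM KPO4; 60 min at 37C with NADPH regeneration. Data normalized against 57uM ketoconazole.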

[12] = target: Glucocorticoid receptor (Homo sapiens) (UniProt P04150); test: GR-EFC Redistribution (AID 451; calls by dose curve; note: potency is the fitted concentration of half-maximal effect); details: CHO-K1 GR-EFC translocation, beta-gal luminescence, 2 h
In short: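 CHO-K1 cells expressing nuclear EA and GR-ED fragments of b-gal; compounds titrated up to 46 uM final, 2 h at 37 C. GR nuclear translocation read as complemented b-gal luminescence after 1 h RT detection.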

[13] = qHTS Assay for Identification of Small Molecule Agonists for Hypoxia Response Element Signaling Pathway (AID 914; active = well fitted activation curve with a large enough effect in the signal ratio, with a control signal flat, not every such curve was filed as active; the % refers to the signal ratio; note: % of control where 0% means no effect); details: ME-180 HRE-bla reporter, beta-lactamase ratio, CoCl2, 17 h; activation: hits give high values
In short: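 ME-180 cells carrying an HRE-driven beta-lactamase reporter were treated with compounds in a titration series plus an EC50 level of CoCl2 for 17 h at 37 degrees Celsius; CCF4 readout as the 460nm/530nm ratio gave AC50 values.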

[14] = target: Cytochrome P450 2C9 (Homo sapiens) (UniProt P11712); test: qHTS Assay for Inhibitors and Substrates of Cytochrome P450 2C9 (AID 883; active = well fitted curve in the direction sought with a large enough effect; an effect the other way counts as inactive or inconclusive; note: nearly all actives have a fitted effect of over 60% in size; note: potency is the fitted concentration of half-maximal effect); details: recombinant CYP2C9, luciferin-H luminescence, 60 min; series mostly up to 11.4 µM
In short: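 Signal: luciferase luminescence reporting luciferin produced by CYP2C9. Conditions: 10nM enzyme, Luciferin-H 100uM at KM, 25mM KPO4, 37C, 60 min NADPH-driven reaction. Reference: 57uM sulphaphenazole as 100% inhibition.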

[15] = target: Cytochrome P450 2D6 (Homo sapiens) (UniProt P10635); test: qHTS Assay for Inhibitors and Substrates of Cytochrome P450 2D6 (AID 891; active = well fitted curve in the direction sought with a large enough effect; an effect the other way counts as inactive or inconclusive;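 note: luciferin methyl ether substrate demethylated by CYP2D6 with NADPH regeneration; % is set by controls: 0 for no effect and ±100 for the full control effect; nearly all actives have a fitted effect of over 60% in size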); details: recombinant CYP2D6, luciferin-ME EGE luminescence; series mostly up to 11.4 µM
In short: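 Human CYP2D6 (5 nM) with 30 uM Luciferin-ME EGE (at Km) in 100 mM KPO4, compound preincubated 10 min, then NADPH regeneration system for 60 min at room temperature. Luciferin read by luminescence; normalized to 1.43 uM quinidine.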

Sequence of Glucocorticoid receptor (Homo sapiens) (P04150 whole entry, looked up, the tested form may be a part): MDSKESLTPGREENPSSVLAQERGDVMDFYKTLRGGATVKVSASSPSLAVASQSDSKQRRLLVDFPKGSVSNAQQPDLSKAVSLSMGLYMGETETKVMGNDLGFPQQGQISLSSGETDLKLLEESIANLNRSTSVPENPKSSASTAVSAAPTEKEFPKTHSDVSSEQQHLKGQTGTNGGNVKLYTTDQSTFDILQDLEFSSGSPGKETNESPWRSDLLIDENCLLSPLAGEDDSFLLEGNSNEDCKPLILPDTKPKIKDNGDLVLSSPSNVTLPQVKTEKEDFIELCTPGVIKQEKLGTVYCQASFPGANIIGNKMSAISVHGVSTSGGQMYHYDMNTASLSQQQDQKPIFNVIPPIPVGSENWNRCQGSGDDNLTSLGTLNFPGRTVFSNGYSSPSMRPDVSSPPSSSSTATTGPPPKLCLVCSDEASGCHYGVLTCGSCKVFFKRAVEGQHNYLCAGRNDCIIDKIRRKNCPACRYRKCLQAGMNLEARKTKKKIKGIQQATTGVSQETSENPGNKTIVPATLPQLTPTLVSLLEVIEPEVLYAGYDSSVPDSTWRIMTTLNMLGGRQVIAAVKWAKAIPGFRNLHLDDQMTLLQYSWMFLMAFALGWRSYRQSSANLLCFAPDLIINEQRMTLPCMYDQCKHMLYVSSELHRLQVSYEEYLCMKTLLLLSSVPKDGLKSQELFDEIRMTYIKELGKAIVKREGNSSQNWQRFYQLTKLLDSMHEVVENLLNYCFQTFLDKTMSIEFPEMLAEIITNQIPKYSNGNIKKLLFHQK
Sequence of Lysosomal acid glucosylceramidase (Homo sapiens) (P04062 whole entry, looked up): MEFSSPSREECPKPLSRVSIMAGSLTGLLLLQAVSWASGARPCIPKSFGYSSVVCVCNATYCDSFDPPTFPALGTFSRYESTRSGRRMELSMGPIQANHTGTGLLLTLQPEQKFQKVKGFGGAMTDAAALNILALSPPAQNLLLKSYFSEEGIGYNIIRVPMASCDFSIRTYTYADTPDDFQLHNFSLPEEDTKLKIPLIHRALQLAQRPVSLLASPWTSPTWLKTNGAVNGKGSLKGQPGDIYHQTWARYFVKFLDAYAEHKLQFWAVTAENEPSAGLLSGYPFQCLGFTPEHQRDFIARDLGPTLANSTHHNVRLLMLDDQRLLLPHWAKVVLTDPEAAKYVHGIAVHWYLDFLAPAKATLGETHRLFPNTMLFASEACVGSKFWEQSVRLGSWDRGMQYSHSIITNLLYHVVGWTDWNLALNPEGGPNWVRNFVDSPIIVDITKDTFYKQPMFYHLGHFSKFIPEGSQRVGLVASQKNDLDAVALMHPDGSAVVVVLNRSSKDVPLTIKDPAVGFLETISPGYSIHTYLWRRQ
Sequence of 3',5'-cyclic-AMP phosphodiesterase 4B (Homo sapiens) (Q07343 whole entry, looked up): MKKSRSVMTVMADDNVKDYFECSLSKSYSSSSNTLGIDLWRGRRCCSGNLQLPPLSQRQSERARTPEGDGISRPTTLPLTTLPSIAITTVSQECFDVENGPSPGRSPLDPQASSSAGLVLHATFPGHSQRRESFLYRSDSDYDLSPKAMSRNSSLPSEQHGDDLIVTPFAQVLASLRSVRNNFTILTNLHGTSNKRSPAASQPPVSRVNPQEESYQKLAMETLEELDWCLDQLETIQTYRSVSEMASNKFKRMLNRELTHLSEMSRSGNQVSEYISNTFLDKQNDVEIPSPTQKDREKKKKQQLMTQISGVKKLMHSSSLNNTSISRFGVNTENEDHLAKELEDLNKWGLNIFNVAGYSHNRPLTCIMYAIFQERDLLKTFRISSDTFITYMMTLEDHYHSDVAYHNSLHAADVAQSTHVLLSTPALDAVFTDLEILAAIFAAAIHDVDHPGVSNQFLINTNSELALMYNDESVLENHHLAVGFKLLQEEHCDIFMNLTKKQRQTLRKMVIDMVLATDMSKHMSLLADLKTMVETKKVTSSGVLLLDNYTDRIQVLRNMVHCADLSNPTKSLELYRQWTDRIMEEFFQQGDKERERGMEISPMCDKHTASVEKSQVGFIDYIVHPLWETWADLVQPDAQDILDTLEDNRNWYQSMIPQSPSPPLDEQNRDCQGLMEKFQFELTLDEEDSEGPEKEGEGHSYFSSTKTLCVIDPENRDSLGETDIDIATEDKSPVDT
Sequence of Cytochrome P450 3A4 (Homo sapiens) (P08684 whole entry, looked up): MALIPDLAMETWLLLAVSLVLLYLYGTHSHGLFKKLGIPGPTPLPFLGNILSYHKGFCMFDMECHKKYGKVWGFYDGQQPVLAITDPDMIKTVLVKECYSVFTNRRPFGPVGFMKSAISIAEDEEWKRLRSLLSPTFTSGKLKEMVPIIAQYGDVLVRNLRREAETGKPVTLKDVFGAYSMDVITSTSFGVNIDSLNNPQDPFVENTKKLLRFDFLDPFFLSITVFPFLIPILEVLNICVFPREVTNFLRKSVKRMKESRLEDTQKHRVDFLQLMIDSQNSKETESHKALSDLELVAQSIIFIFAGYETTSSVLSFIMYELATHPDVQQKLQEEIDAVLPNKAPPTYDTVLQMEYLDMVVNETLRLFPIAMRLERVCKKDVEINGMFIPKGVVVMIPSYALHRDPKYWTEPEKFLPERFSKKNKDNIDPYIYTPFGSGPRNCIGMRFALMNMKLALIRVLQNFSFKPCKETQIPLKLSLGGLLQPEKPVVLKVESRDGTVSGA
Sequence of Cytochrome P450 1A2 (Homo sapiens) (P05177 whole entry, looked up): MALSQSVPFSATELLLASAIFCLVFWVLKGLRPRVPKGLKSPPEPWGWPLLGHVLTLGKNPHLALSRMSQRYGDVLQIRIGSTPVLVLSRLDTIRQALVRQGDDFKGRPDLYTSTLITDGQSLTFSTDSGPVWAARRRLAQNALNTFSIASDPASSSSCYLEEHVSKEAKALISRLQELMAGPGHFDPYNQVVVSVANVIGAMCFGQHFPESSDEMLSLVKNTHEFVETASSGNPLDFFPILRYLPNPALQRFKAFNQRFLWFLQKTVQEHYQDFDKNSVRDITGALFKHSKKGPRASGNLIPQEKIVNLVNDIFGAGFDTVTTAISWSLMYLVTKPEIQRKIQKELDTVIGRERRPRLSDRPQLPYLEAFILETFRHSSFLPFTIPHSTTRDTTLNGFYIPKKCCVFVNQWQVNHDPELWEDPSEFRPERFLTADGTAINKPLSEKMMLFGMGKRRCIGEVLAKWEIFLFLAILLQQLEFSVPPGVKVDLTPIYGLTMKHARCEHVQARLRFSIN
Sequence of Cytochrome P450 2C9 (Homo sapiens) (P11712 whole entry, looked up): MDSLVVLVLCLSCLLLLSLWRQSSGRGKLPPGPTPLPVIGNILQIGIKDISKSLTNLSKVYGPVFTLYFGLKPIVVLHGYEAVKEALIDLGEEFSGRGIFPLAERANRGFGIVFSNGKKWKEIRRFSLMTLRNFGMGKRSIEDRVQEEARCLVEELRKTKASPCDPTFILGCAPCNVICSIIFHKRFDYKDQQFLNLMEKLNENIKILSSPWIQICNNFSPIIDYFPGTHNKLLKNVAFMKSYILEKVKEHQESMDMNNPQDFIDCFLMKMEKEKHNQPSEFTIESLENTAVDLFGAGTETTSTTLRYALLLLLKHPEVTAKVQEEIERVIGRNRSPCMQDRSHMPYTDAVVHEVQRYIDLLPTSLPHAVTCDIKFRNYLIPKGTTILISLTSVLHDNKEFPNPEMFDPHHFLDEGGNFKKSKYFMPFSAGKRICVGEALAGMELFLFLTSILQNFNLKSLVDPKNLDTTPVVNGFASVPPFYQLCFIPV
Sequence of Cytochrome P450 2C19 (Homo sapiens) (P33261 whole entry, looked up): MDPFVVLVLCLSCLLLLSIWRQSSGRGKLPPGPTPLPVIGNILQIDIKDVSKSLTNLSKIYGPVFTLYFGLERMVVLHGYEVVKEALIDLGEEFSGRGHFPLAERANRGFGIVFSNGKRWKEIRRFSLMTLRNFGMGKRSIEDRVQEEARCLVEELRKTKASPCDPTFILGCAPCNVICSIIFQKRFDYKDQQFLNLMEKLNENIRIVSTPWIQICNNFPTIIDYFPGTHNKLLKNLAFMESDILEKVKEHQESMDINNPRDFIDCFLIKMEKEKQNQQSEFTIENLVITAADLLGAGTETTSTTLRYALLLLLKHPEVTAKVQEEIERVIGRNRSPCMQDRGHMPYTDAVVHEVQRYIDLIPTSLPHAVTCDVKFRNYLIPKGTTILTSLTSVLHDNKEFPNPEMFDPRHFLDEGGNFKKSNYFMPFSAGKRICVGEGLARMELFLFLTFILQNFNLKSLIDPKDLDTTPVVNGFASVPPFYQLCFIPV
Sequence of Cytochrome P450 2D6 (Homo sapiens) (P10635 whole entry, looked up): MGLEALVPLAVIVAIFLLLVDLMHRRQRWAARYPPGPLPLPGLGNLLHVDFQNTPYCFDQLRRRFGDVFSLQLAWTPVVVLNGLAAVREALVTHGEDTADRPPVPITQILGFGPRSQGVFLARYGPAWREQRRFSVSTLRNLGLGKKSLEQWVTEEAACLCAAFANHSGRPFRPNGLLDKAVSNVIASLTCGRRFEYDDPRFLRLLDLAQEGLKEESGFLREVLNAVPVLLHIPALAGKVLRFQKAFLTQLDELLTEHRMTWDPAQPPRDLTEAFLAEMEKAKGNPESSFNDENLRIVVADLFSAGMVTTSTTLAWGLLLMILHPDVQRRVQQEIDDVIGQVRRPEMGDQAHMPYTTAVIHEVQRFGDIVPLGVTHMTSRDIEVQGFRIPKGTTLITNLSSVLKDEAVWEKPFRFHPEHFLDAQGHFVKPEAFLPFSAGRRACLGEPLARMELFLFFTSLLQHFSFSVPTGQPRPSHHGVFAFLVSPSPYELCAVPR

O=S(=O)(c1cnccc1N1CCN(CCO)CC1)N1CCCC1
inactive: Potency [1] > 11.4 µM | activity change, negative = inhibition [2] 7.47% | activity change, negative = inhibition [3] -8.3% [at 2.29 µM] | activity change, negative = inhibition [4] 4.17% | activity, negative = inhibition [5] 8.84% | Potency [6] > 46 µM | Potency [7] | Potency [8] | Potency [10]
active: Potency [9] 3.98 µM

O=C(CC(=O)c1ccncc1)c1ccccc1
active: Potency [3] 0.1 µM | Potency [9] 3.16 µM | Potency [11] 0.398 µM
inactive: Potency [1] > 11.4 µM | activity change, negative = inhibition [2] 4.49% | activity change, negative = inhibition [4] 13.8% | activity, negative = inhibition [5] 4.76% | Potency [6] > 46 µM | Potency [7] | Potency [8] | Potency [10]

Nc1nc(-c2cccs2)cs1
inactive: Potency [1] > 11.4 µM | activity change, negative = inhibition [2] 1.24% | activity change, negative = inhibition [3] -30.1% [at 2.29 µM] | activity change, negative = inhibition [4] 6.96% | activity, negative = inhibition [5] 5.4% | Potency [6] > 46 µM | Potency [12] > 9.22 µM | Potency [8] | Potency [10] | activation [13] -9.81%

O=C(CCCc1ccccn1)c1ccccc1
active: Potency [3] 5.01 µM
inactive: Potency [1] > 11.4 µM | activity change, negative = inhibition [2] 4.82% | activity change, negative = inhibition [4] 1.79% | activity, negative = inhibition [5] 2.46% | Potency [6] > 46 µM | Potency [7] | Potency [8]

Cn1c(=O)c2[nH]c(SCc3ccccn3)nc2n(C)c1=S
inactive: Potency [1] > 11.4 µM | activity change, negative = inhibition [2] -5.29% | activity change, negative = inhibition [4] 13% | activity, negative = inhibition [5] -3.9% | Potency [6] > 46 µM | Potency [7] | Potency [8] | Potency [10] | Potency [15]
active: Potency [3] 0.0126 µM | Potency [14] 3.16 µM | Potency [9] 3.98 µM

Cc1cc(SCC(=O)c2ccccc2)nc2ccccc12
active: Potency [3] 0.398 µM | Potency [11] 0.398 µM
inactive: Potency [1] > 11.4 µM | activity change, negative = inhibition [2] -8.06% | activity change, negative = inhibition [4] 13.7% | activity, negative = inhibition [5] 9.67% | Potency [6] > 46 µM | Potency [7] | Potency [8] | Potency [14] | activity change, negative = inhibition [9] -103% [at 11.4 µM] | Potency [15]

CSc1nc(C)cc(Nc2ccc(O)c(CN3CCOCC3)c2)n1
inactive: Potency [1] > 11.4 µM | activity change, negative = inhibition [2] -11.8% | activity change, negative = inhibition [4] 12.3% | activity, negative = inhibition [5] -6.58% | Potency [6] > 46 µM | Potency [7] | Potency [8]
active: Potency [3] 3.98 µM

Source: PubChem BioAssay (NCATS)
